About 83,000 compounds went through this panel and 20% of them were active in at least one assay; those are over-represented in the sample as a whole.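 In brief: 96-well plates, 48 h treatment, single concentration, percent growth endpoint.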 Calls of active or inactive are those of the source. How the source made its calls: active means growth percent below 10; inactive means the rest.
Assays:
Assay in all cases: NCI-60 one-dose screen, 48 h (100 = growth as untreated, 0 = no growth, -100 = all killed)
Settings in all cases: 10 µM unless noted
SK-MEL-2 melanoma = test system: SK-MEL-2 melanoma
EKVX NSCLC = test system: EKVX NSCLC
UO-31 renal = test system: UO-31 renal
TK-10 renal = test system: TK-10 renal
ACHN renal = test system: ACHN renal
CAKI-1 renal = test system: CAKI-1 renal
A498 renal = test system: A498 renal
CCRF-CEM leukemia = test system: CCRF-CEM leukemia
MOLT-4 leukemia = test system: MOLT-4 leukemia
SR leukemia = test system: SR leukemia
RPMI-8226 leukemia = test system: RPMI-8226 leukemia
OVCAR-8 ovarian = test system: OVCAR-8 ovarian
OVCAR-5 ovarian = test system: OVCAR-5 ovarian
OVCAR-4 ovarian = test system: OVCAR-4 ovarian
SK-OV-3 ovarian = test system: SK-OV-3 ovarian
IGROV1 ovarian = test system: IGROV1 ovarian
OVCAR-3 ovarian = test system: OVCAR-3 ovarian
HS 578T breast = test system: HS 578T breast
NCI/ADR-RES ovarian = test system: NCI/ADR-RES ovarian

Measured: growth

O=c1[nH]c2ccccc2cc1CSc1nccc(-c2ccc3ccccc3c2)n1
inactive: SK-MEL-2 melanoma 84.5% | EKVX NSCLC 49.4% | UO-31 renal 78.6% | TK-10 renal 83% | ACHN renal 95.8% | CAKI-1 renal 56.6% | A498 renal 114% | CCRF-CEM leukemia 33.1% | MOLT-4 leukemia 21.9% | SR leukemia 20.6% | RPMI-8226 leukemia 52.1% | OVCAR-8 ovarian 79.6% | OVCAR-5 ovarian 93.7% | OVCAR-4 ovarian 80.3% | SK-OV-3 ovarian 84.3% | IGROV1 ovarian 89.9% | OVCAR-3 ovarian 102% | HS 578T breast 71% | NCI/ADR-RES ovarian 41.7%

O=c1[nH]c2ccccc2cc1CSc1cccc(Nc2nccc(-c3ccc4ccccc4c3)n2)c1
inactive: SK-MEL-2 melanoma 98.3% | EKVX NSCLC 95.4% | UO-31 renal 73.4% | TK-10 renal 79.9% | ACHN renal 95.5% | CAKI-1 renal 81.2% | A498 renal 106% | CCRF-CEM leukemia 46.8% | MOLT-4 leukemia 65.9% | SR leukemia 89.5% | RPMI-8226 leukemia 49.4% | OVCAR-8 ovarian 74.9% | OVCAR-5 ovarian 114% | OVCAR-4 ovarian 69.4% | IGROV1 ovarian 102% | OVCAR-3 ovarian 117% | HS 578T breast 105% | NCI/ADR-RES ovarian 51.4%

CCCCSc1nc(NCCc2c[nH]c3ccccc23)c(C#N)c(-c2ccccc2)n1
active: CCRF-CEM leukemia 8.29% | SR leukemia 2.16%
inactive: SK-MEL-2 melanoma 74% | EKVX NSCLC 32.9% | UO-31 renal 45.5% | TK-10 renal 74.3% | ACHN renal 43.2% | CAKI-1 renal 35.2% | A498 renal 61.8% | MOLT-4 leukemia 13.8% | RPMI-8226 leukemia 14.1% | OVCAR-8 ovarian 49.2% | OVCAR-5 ovarian 82.7% | OVCAR-4 ovarian 62.2% | IGROV1 ovarian 96% | OVCAR-3 ovarian 55.9% | HS 578T breast 39.6% | NCI/ADR-RES ovarian 22.9%

Cc1cccc(NC(=O)[C@]23CCC(C)(C)CC2C2=CCC4[C@@]5(C)C[C@@H](O)[C@H](O)[C@@](C)(CO)C5CC[C@@]4(C)[C@]2(C)CC3)c1 (some centres not stated)
active: ACHN renal 1.52% | A498 renal -11.3% | MOLT-4 leukemia 5.2% | SR leukemia -26% | RPMI-8226 leukemia 2.61% | OVCAR-5 ovarian -28.9% | NCI/ADR-RES ovarian 7.61%
inactive: SK-MEL-2 melanoma 32.2% | EKVX NSCLC 11.5% | UO-31 renal 14.3% | TK-10 renal 52.9% | CAKI-1 renal 22.8% | CCRF-CEM leukemia 15.8% | OVCAR-8 ovarian 39.3% | OVCAR-4 ovarian 23.5% | SK-OV-3 ovarian 36.9% | IGROV1 ovarian 35.6% | OVCAR-3 ovarian 41.3% | HS 578T breast 31%

Cc1ccc(C(SCCNCc2cc(N(C)C)ccn2)(c2ccccc2)c2ccccc2)cc1
inactive: OVCAR-4 ovarian 11.4%
active: SK-MEL-2 melanoma -36.3% | EKVX NSCLC -24.8% | UO-31 renal 8.42% | TK-10 renal -4.26% | ACHN renal 3.79% | CAKI-1 renal -10.4% | A498 renal -43.8% | CCRF-CEM leukemia -3.65% | MOLT-4 leukemia 8% | SR leukemia -45.1% | RPMI-8226 leukemia -54.6% | OVCAR-8 ovarian -52.5% | OVCAR-5 ovarian -19.9% | SK-OV-3 ovarian -10.5% | IGROV1 ovarian 6.28% | OVCAR-3 ovarian -46.7% | HS 578T breast -45.7% | NCI/ADR-RES ovarian -56.8%

COc1ccc(C(SCCNCc2cc(N(C)C)ccn2)(c2ccccc2)c2ccccc2)cc1
active: SK-MEL-2 melanoma -34.9% | EKVX NSCLC 9.49% | A498 renal 4.54% | CCRF-CEM leukemia 4.47% | MOLT-4 leukemia 9.51% | SR leukemia -43.2% | RPMI-8226 leukemia -27.1% | OVCAR-8 ovarian -5.35% | OVCAR-5 ovarian -13.8% | SK-OV-3 ovarian -5.07% | OVCAR-3 ovarian -1.36% | HS 578T breast -23.1% | NCI/ADR-RES ovarian -46.1%
inactive: UO-31 renal 15.4% | TK-10 renal 24.5% | ACHN renal 20.3% | CAKI-1 renal 11.3% | OVCAR-4 ovarian 22.3% | IGROV1 ovarian 11.4%

CC(=O)OC[C@@]1(C)C2CC[C@]3(C)C(CC=C4C5CC(C)(C)CC[C@]5(C(=O)Nc5ccc(F)cc5)CC[C@]43C)[C@@]2(C)C[C@@H](OC(C)=O)[C@@H]1OC(C)=O (some centres not stated)
inactive: SK-MEL-2 melanoma 32.6% | EKVX NSCLC 28.1% | UO-31 renal 38.6% | TK-10 renal 56.5% | ACHN renal 38.6% | CAKI-1 renal 44.9% | A498 renal 63.1% | CCRF-CEM leukemia 29.8% | MOLT-4 leukemia 35% | SR leukemia 27.8% | RPMI-8226 leukemia 13.5% | OVCAR-8 ovarian 36.4% | OVCAR-5 ovarian 78.7% | OVCAR-4 ovarian 30.3% | SK-OV-3 ovarian 45.1% | IGROV1 ovarian 51.9% | OVCAR-3 ovarian 42% | HS 578T breast 85.3% | NCI/ADR-RES ovarian 40.6%

CCCCCCCCc1ccc(C(=O)Nc2cccc(P(=O)(O)O)c2)cc1
inactive: SK-MEL-2 melanoma 106% | EKVX NSCLC 103% | UO-31 renal 97.5% | TK-10 renal 105% | ACHN renal 110% | CAKI-1 renal 93.6% | A498 renal 105% | CCRF-CEM leukemia 79.6% | MOLT-4 leukemia 98.6% | SR leukemia 87.7% | RPMI-8226 leukemia 96.4% | OVCAR-8 ovarian 99.7% | OVCAR-5 ovarian 116% | OVCAR-4 ovarian 111% | SK-OV-3 ovarian 112% | IGROV1 ovarian 108% | OVCAR-3 ovarian 106% | HS 578T breast 102% | NCI/ADR-RES ovarian 101%

CC(C)Sc1nc(NCCc2c[nH]c3ccccc23)c(C#N)c(-c2ccccc2)n1
inactive: SK-MEL-2 melanoma 68.7% | EKVX NSCLC 18% | UO-31 renal 32.1% | TK-10 renal 67.4% | ACHN renal 33% | CAKI-1 renal 34.3% | A498 renal 23.4% | OVCAR-8 ovarian 38% | OVCAR-5 ovarian 68.7% | OVCAR-4 ovarian 53.6% | SK-OV-3 ovarian 70.2% | IGROV1 ovarian 87.8% | OVCAR-3 ovarian 44.4% | NCI/ADR-RES ovarian 15.1%
active: CCRF-CEM leukemia 8.66% | MOLT-4 leukemia 5.18% | SR leukemia -17.2% | RPMI-8226 leukemia 7.27% | HS 578T breast 8.79%

Cc1ccc(-n2c(-c3cc4ccccc4nc3Cl)noc2=O)cc1
inactive: SK-MEL-2 melanoma 80.9% | EKVX NSCLC 47.5% | UO-31 renal 72.4% | TK-10 renal 122% | ACHN renal 93.6% | CAKI-1 renal 49.8% | A498 renal 137% | CCRF-CEM leukemia 84.6% | MOLT-4 leukemia 76.5% | SR leukemia 31.8% | RPMI-8226 leukemia 81.2% | OVCAR-8 ovarian 94.4% | OVCAR-5 ovarian 98.1% | OVCAR-4 ovarian 92.5% | SK-OV-3 ovarian 80.1% | IGROV1 ovarian 90.9% | OVCAR-3 ovarian 99.8% | HS 578T breast 80.9% | NCI/ADR-RES ovarian 52.3%

Cc1ccc(C(=O)CSc2nc3ccc(F)cc3c(=O)n2-c2ccc(Cl)cc2)cc1
inactive: SK-MEL-2 melanoma 99.1% | EKVX NSCLC 51.1% | UO-31 renal 56.4% | TK-10 renal 83.7% | ACHN renal 33.3% | CAKI-1 renal 10.1% | A498 renal 55.7% | CCRF-CEM leukemia 75.8% | MOLT-4 leukemia 82.4% | SR leukemia 93.9% | RPMI-8226 leukemia 93.9% | OVCAR-8 ovarian 37.8% | OVCAR-5 ovarian 76.2% | OVCAR-4 ovarian 31% | SK-OV-3 ovarian 46% | IGROV1 ovarian 82.7% | OVCAR-3 ovarian 82.4% | NCI/ADR-RES ovarian 28.3%
active: HS 578T breast -18.9%

Cc1cc(=O)oc2cc(OCCCOc3ccc(/C=C/C(=O)Nc4ccccc4N)cc3)ccc12
inactive: SK-MEL-2 melanoma 48.7% | EKVX NSCLC 31.2% | TK-10 renal 49.8% | ACHN renal 34.6% | CAKI-1 renal 29.6% | A498 renal 11.2% | MOLT-4 leukemia 12.5% | SR leukemia 21.4% | OVCAR-8 ovarian 44.2% | OVCAR-5 ovarian 37.5% | OVCAR-4 ovarian 40.9% | IGROV1 ovarian 39.4% | HS 578T breast 48.3% | NCI/ADR-RES ovarian 21.3%
active: UO-31 renal -22.9% | CCRF-CEM leukemia 9.74% | RPMI-8226 leukemia 0.19% | SK-OV-3 ovarian 7.97% | OVCAR-3 ovarian 5.72%

CCCCCCCCc1ccc(C(=O)Nc2ccc(C)cc2C(=O)O)cc1C
inactive: SK-MEL-2 melanoma 97.5% | EKVX NSCLC 88.4% | UO-31 renal 78.6% | TK-10 renal 102% | ACHN renal 84.4% | CAKI-1 renal 78.2% | A498 renal 98.8% | CCRF-CEM leukemia 79.8% | MOLT-4 leukemia 90.8% | SR leukemia 88.2% | RPMI-8226 leukemia 82.7% | OVCAR-8 ovarian 93.2% | OVCAR-5 ovarian 115% | OVCAR-4 ovarian 102% | SK-OV-3 ovarian 100% | IGROV1 ovarian 98.2% | OVCAR-3 ovarian 108% | HS 578T breast 93.1% | NCI/ADR-RES ovarian 96.3%

CC(C)CSc1nc(NCCc2c[nH]c3ccccc23)c(C#N)c(-c2ccccc2)n1
active: SR leukemia -10.2%
inactive: SK-MEL-2 melanoma 75.6% | EKVX NSCLC 39.7% | UO-31 renal 72.2% | TK-10 renal 110% | ACHN renal 69.3% | CAKI-1 renal 50.8% | A498 renal 67.9% | CCRF-CEM leukemia 30.2% | MOLT-4 leukemia 30.7% | RPMI-8226 leukemia 35.8% | OVCAR-8 ovarian 76.9% | OVCAR-5 ovarian 85.6% | OVCAR-4 ovarian 77.2% | SK-OV-3 ovarian 86.7% | IGROV1 ovarian 104% | OVCAR-3 ovarian 93.5% | HS 578T breast 48.2% | NCI/ADR-RES ovarian 53.5%

CN(C)c1ccnc(CNCCSC2(c3ccc(C(F)(F)F)cc3)c3ccccc3CCc3ccccc32)c1
inactive: OVCAR-4 ovarian 13.9%
active: SK-MEL-2 melanoma -37.6% | EKVX NSCLC -25.3% | UO-31 renal 1.7% | TK-10 renal 0.0233% | ACHN renal -12.1% | CAKI-1 renal -0.905% | A498 renal -4.68% | CCRF-CEM leukemia -43.6% | MOLT-4 leukemia -20.9% | SR leukemia -50.9% | RPMI-8226 leukemia -47.8% | OVCAR-8 ovarian -87.3% | OVCAR-5 ovarian -22.7% | SK-OV-3 ovarian -17.4% | IGROV1 ovarian -5.42% | OVCAR-3 ovarian -36.5% | HS 578T breast -23.4% | NCI/ADR-RES ovarian -73.9%

CCCSc1nc(NCCc2c[nH]c3ccccc23)c(C#N)c(-c2ccc(OC)cc2)n1
active: SR leukemia 4.81%
inactive: SK-MEL-2 melanoma 75.5% | EKVX NSCLC 32.5% | UO-31 renal 41.8% | TK-10 renal 82.9% | ACHN renal 64.9% | CAKI-1 renal 51% | A498 renal 61.4% | CCRF-CEM leukemia 25.7% | MOLT-4 leukemia 26.1% | RPMI-8226 leukemia 23.9% | OVCAR-8 ovarian 67.9% | OVCAR-5 ovarian 82.1% | OVCAR-4 ovarian 61.2% | SK-OV-3 ovarian 90.6% | IGROV1 ovarian 91.2% | OVCAR-3 ovarian 82.3% | HS 578T breast 42.9% | NCI/ADR-RES ovarian 47.9%

Source: PubChem BioAssay (NCI)
